# The list is not random: actives were taken first. Their share in the collection is about 3.4%.
# GPR151 activ: activators of human GPR151, primary screen, cell-based, PathHunter beta-arrestin, luminescence. activation, % at 11.2 µM. 650,000 tested, 1% active. AID 1508602, 2020. G-protein coupled receptor 151 (Homo sapiens), Q8TDV0. PathHunter beta-arrestin GPR151 cells; in the data active = activation above about 4.9%;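 also: 0% = median of compound wells and 100% = cells with positive control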
# TEAD-YAP block: TEAD-YAP interaction inhibition, primary screen, TEAD-YAP interaction inhibitor project, luminescence, HEK-TIYL cells | 640,000 tested, 1.4% active | TEAD-Gal4/YAP UAS-luciferase luminescence | inhibition, % at 9.12 µM; in the data active = inhibition above about 32%;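 also: 0% = median of test compound wells and 100% = reference inhibitor wells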
# MITF primary: MITF inhibitors, primary screen, biochemical, AlphaScreen, human; AID 1259374, 2018; Microphthalmia-associated transcription factor (Homo sapiens), O75030; inhibition, % at 2.6 µM; AlphaScreen MITF homodimerization, bead proximity signal; 650,000 tested, 0.91% active; in the data active = inhibition above about 50%;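 also: 0% = vehicle wells with protein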
# FBW7 activator: FBW7 E3 ligase activators, primary screen, biochemical, AlphaScreen, human | F-box/WD repeat-containing protein 7 (Homo sapiens), Q969H0 | AlphaScreen FBW7–phospho-cyclin E peptide binding, activator screen | normalized activity (activation), % at 26.1 µM | AID 1259310, 2017 | 650,000 tested, 0.13% active; in the data active = normalized activity above about 1.9%;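 also: purified mutant Fbw7 with reduced substrate affinity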
# Target sequence (Q969H0 whole entry, looked up): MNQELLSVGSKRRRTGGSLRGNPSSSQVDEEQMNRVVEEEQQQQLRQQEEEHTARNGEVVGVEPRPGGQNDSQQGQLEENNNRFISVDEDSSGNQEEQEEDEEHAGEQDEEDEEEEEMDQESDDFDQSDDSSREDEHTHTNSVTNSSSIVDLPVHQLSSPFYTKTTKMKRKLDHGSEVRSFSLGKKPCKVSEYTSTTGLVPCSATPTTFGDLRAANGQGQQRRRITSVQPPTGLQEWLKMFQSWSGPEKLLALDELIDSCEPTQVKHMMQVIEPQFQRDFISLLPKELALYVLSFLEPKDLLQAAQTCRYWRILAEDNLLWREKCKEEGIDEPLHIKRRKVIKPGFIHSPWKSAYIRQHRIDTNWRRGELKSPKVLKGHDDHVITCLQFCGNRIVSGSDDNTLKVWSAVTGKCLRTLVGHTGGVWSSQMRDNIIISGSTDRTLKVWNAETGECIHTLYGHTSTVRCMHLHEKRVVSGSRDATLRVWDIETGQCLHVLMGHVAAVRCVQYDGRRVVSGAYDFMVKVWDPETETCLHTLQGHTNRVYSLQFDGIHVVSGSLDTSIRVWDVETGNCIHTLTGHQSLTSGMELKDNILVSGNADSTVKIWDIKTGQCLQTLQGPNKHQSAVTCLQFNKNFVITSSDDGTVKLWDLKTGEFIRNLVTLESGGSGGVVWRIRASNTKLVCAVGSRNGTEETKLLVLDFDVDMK
# * = called active by the depositor; ! = repeats disagree.
SMILES,GPR151 activ,TEAD-YAP block,MITF primary,FBW7 activator
NC(=O)c1ccc(-c2nc(NCCCN3CCCC3=O)c3ncn(-c4ccsc4)c3n2)cc1,0,49*,3,0
Cc1cc(C(=O)Nc2ccc(I)c(C)n2)ccc1[N+](=O)[O-],0,-28,19,0
Cc1ccc(-n2c(SCC(=O)NCc3ccccc3)nc3n[nH]c(C)c3c2=N)cc1C,0,41*,2,0
C=CCNC(=O)/C(C#N)=C/C=C/c1ccccc1,-1,-7,-4,0
N#Cc1c(NC(=O)c2cccc3ccccc23)sc2c1CCCC2,0,43*,-5,0
Cc1nc2c(ccc3nc(NC(=O)Cc4ccccc4)sc32)s1,-1,-30,23,0
CC1(c2csc(Nc3ccccc3Cl)n2)CCC(=O)O1 (stereo not drawn),-2,35*,11,0
O=C(CCCn1c(=S)[nH]c2cc3c(cc2c1=O)OCO3)N1CCN(c2cccc(Cl)c2)CC1,1,-16,-17,0
Cc1ccccc1C(=O)Oc1ccc(-n2cnnn2)cc1,-1,-8,1,0
Cc1nc(N2CCCC(NCC3CC3)CC2)nc2ccc(F)cc12 (stereo not drawn),-1,-14,-4,0
O=C(CCc1nc2ccccc2s1)c1ccccc1,0,-18,18,2.0*
COc1cccc(C(=O)NNC(=O)Cc2ccc(-c3ccccc3)cc2)c1,1,62*,-4,1
CCOC(=O)c1[nH]c(C)c(C(=O)NCc2ccc(OC)cc2)c1C,2,3,0,0
COc1ccc(Cc2noc(-c3ccc([N+](=O)[O-])o3)n2)cc1OC,0,67*,21,0
Cc1ccc(C2CC(C(F)(F)F)n3nc(C(=O)NCCc4ccccc4)c(Cl)c3N2)cc1 (stereo not drawn),1,18,-2,0
Cc1ccc(C2CC(c3ccc4c(c3)OCO4)Nc3ncnn32)cc1 (stereo not drawn),-1,-3,-14,0
CCN(CC)c1ccc2cc(Cl)c(=O)oc2c1,0,-14,-27,1
CC(=O)Nc1ccc(NC(=O)c2scc3c2CCCC3)cc1,-1,-55,2,0
Cc1cccc2cc(CN(CCO)C(=O)Nc3ccc(F)cc3)c(=O)[nH]c12,0,13,9,2.3*
Cc1ccc(CN2CCc3nnc(CNC(=O)c4ccccn4)n3CC2)cc1,-1,11,8,0
CC(NC(=O)C1CC1)c1nnc2n1CCN(Cc1cc3ccccc3[nH]1)CC2 (stereo not drawn),0,-1,4,0
O=C(N/N=C/c1c[nH]c2ccccc12)c1cc(-c2ccncc2)nc2ccccc12,-2,35*,6,0
COc1cc(/C=C2\Oc3c(ccc(O)c3CN3CCCCC3)C2=O)cc(OC)c1OC,2,32*,13,0
COc1ccc(NC(=O)/C(C#N)=C/c2ccccc2OC(C)C)cc1,3,51*,2,0
CC(=O)c1cccc(OCCCCOc2cccc(C(C)=O)c2)c1,-1,3,-12,0
SMILES,GPR151 activ,TEAD-YAP block,MITF primary,FBW7 activator
CNc1ccc(S(=O)(=O)NCC(=O)OCC(=O)Nc2ccc(F)cc2)cc1[N+](=O)[O-],-2,4,-2,0
O=C(NCc1ccc(C(=O)NCCc2ccccn2)cc1)Nc1ccc(-c2cn[nH]c2)cc1,1,3,26,1.9*
CCOC(=O)/C(=C/c1ccc(Br)cc1)c1nnc(N)s1,2,40*,14,0
COC(=O)c1nn(-c2ccc(F)c(Cl)c2)cc1O,0,-31,6,0
CCN1CCOC(CC(=O)Nc2cc(C(=O)OC)cc(C(=O)OC)c2)C1=O (stereo not drawn),0,5,-3,0
COC(=O)c1cc(NC(=O)c2cccs2)c(=O)n2c(=O)c3c(C)c(C)sc3[nH]c12,0,-5,2,0
Cn1nc(-c2ccc(Cl)cc2)cc1NC(=O)CCl,-2,46*,-1,0
Cc1nc(N)sc1N=Nc1cc(C(=O)O)cc(C(=O)O)c1,2,-2,52*,0
COCC(=O)NNC(=O)c1cccs1,2,-13,2,0
Fc1ccccc1C1CCN(Cc2nnnn2C2CCCC2)CC1,0,5,33,0
c1ccc(CCc2nnc3n2CCN(Cc2ccc4cccnc4c2)CC3)cc1,-1,6,10,0
CC1CCCCN1C(=O)Nc1ccc(Cl)cc1 (stereo not drawn),0,2,6,0
Cc1cccc(CCNc2cc(C)nc3nc(C)nn23)c1,-1,4,13,0
Cc1nnsc1C(=O)Nc1ccc(Cl)c(Cl)c1,0,-12,9,0
COc1cc2cc(C#N)c(SCC(=O)N3CCOCC3)nc2cc1OC,2,-3,-7,0
Cc1ccccc1NC(=O)c1ccc(F)c(S(=O)(=O)N2CCOCC2)c1,-1,3,-5,0
Cc1nc(NCc2ccc3c(c2)OCO3)c2c(C)c(C)sc2n1,2,39*,6,0
Cc1nnc(N/N=C/c2cc(Cl)ccc2O)[nH]c1=O,2,92*,127*,0
Cc1ccc(CN2CCNC(=O)C2CC(=O)N(C)CCc2cnn(C)c2)cc1 (stereo not drawn),0,1,9,0
O=C(NC1CC1)c1ccc(-c2cnc3c(NC4CCC(O)CC4)nccn23)cc1 (stereo not drawn),-1,51*,-8,0
COc1ccc(NCC(=O)n2c(C)c(C)c3ccccc32)cc1,-1,52*,9,0
NC1=NC2(CCCCCC2)n2c(nc3ccccc32)N1,-1,78*,4,0
COC(=O)C1=CN(C2CCCCC2)C=C(C(=O)OC)C1c1ccc(Cl)cc1,-1,4,16,0
Oc1ccc(/C=N/N2CCN(Cc3ccccc3)CC2)cc1O,0,5,35,0
CN1CCN(c2ccc(-c3nc(NCc4ccccc4)c4ncn(-c5ccccc5)c4n3)cc2)CC1,0,-3,8,1
CC(C)n1cnc2c(Nc3ccc4c(c3)OCO4)nc(Nc3cnccn3)nc21,0,-5,-2,12*
O=C(Nc1ccc([N+](=O)[O-])cc1)Nc1ccon1,1,62*,16,0
OC1CCN(c2cc(F)cc(-c3ccnc(Nc4ccc(-n5cnc(-c6ccccn6)n5)cc4)n3)c2)CC1,1,85*,3,0
Cc1ccc(C(=O)Nc2ccc(F)cc2)c(Cl)c1,-3,62*,5,0
